High-throughput results (PubChem BioAssay)
This is a sample that favours compounds with a hit; in the whole collection about 1.8% have one here.
IEC-6 cytotox – IEC-6 cytotoxicity, counter-screen for KLF5 inhibitors; inhibition, % at 5 µM; actives 0.78% (n = 290,000); AID 1825; luminescence viability; in the data active = inhibition above about 22%;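 note: 0% = plate median of test compound wells and 100% = cytotoxic reference compound wells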
Ba/F3 V617F tox – lowers viability of Ba/F3 cells expressing EpoR and JAK2V617F | ATP luminescence | inhibition, % at 5.6 µM | actives 1.1% (n = 220,000) | AID 1446;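 active = inhibition above the campaign mean plus 3 SD over all tested compounds, cut at about 24% in these data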;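 note: cytokine-independent growth of Ba/F3 cells driven by EpoR plus mutant JAK2; 0% = DMSO-treated cells and 100% = JAK inhibitor I control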
KLF5 inhibitor – inhibitors of KLF5 expression; DLD-1 KLF5 promoter-luciferase reporter, luminescence; inhibition, % at 5 µM; actives 0.23% (n = 290,000); AID 1700;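 active = inhibition above a per-plate limit of that plate's mean compound inhibition plus 3 SD, cut at about 60% in these data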;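 note: 0% = DMSO wells and 100% = LY294002 at 200 µM; higher means less KLF5 promoter-driven luciferase light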
APP transl inh – APP translation inhibition; SH-SY5Y APP 5'UTR-luciferase reporter, luminescence; inhibition, % at 2 µM; actives 0.82% (n = 190,000); AID 1285;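 active = inhibition above a set limit, derived from the sample mean plus 3 SD, cut at about 45% in these data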
BaF3 tox – parental Ba/F3 viability inhibition as JAK2V617F counter-screen; CellTiter-Glo ATP luminescence; inhibition, % at 5.6 µM; actives 1.1% (n = 220,000);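 active = inhibition above a per-campaign cutoff, the mean inhibition of all tested compounds plus 3 SD, cut at about 27% in these data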;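 note: 0% = DMSO wells and 100% = JAK Inhibitor I control wells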
BaF3 tox 2 – parental Ba/F3 viability inhibition for JAK2V617F counter-screen | shares compounds with Ba/F3 V617F tox | CellTiter-Glo luminescence; cells kept alive by added IL-3 | inhibition, % at 5.6 µM | actives 31% (n = 580) | AID 1520;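 active = cell growth inhibition above the hit limit set in the earlier mutant JAK2 cell screen, cut at about 27% in these data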;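 note: plate controls were DMSO-treated cells for no effect and JAK Inhibitor I control wells for full effect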
JAK2V617F confrm – confirmation: loss of viability in JAK2V617F-dependent Ba/F3 cells. shares compounds with Ba/F3 V617F tox. Ba/F3 EpoR-JAK2V617F viability, CellTiter-Glo luminescence. inhibition, % at 5.6 µM. actives 66% (n = 580). AID 1521;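 active = mean inhibition above the hit cutoff derived in the earlier primary screen, cut at about 25% in these data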;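 note: 0% = DMSO-treated cells and 100% = JAK inhibitor I control wells; higher means lower luminescence from reduced cell ATP and viability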
Numbers without * were called inactive; . = no result given.

SMILES	IEC-6 cytotox	Ba/F3 V617F tox	KLF5 inhibitor	APP transl inh	BaF3 tox	BaF3 tox 2	JAK2V617F confrm
CCC1=C([N+](=O)[O-])C(c2ccc3c(c2)OCO3)NC(=O)N1 (stereo not drawn)	-7	.	10	.	.	.	.
COC(CN(C(=O)CCl)C(C(=O)NC1CCCCC1)c1ccc(C)cc1)OC (stereo not drawn)	4	91*	-6	4	5	1	17
O=C(CCl)NC(=O)NC12CC3CC(CC(C3)C1)C2	-4	43*	4	-6	-11	7	93*
CS(=O)(=O)c1ncc(Cl)c(C(=O)Nc2ccc(N3CCOCC3)cc2)n1	-2	8	-22	44	3	.	.
CC1CCN(C(=O)c2cc3ccccc3cc2O)CC1	0	.	-55	.	.	.	.
CCOc1ccc(-c2cc(C(=O)NN)[nH]n2)cc1	-1	1	-86	-18	6	.	.
O=C(c1cnc2ccc3ccccc3c2c1)c1cc(F)ccc1O	3	26*	-6	.	16	18	39*
OC1(c2ccc(OC(F)F)cc2)CSC(=Nc2cccnc2)N1C1CC1 (stereo not drawn)	9	29*	6	2	17	5	31*
CN(C)S(=O)(=O)c1ccc(-c2csc(N/N=C/c3ccc(O)cc3)n2)cc1	2	45*	8	.	13	49*	94*
Cc1nc([N+](=O)[O-])c(Br)n1Cc1ccc(Cl)c(Cl)c1	14	46*	9	21	-2	2	85*
CCOC(=O)C(=NC1CCCCC1)NNc1cccc(C(F)(F)F)c1	8	36*	-17	-7	2	0	3
CCCOc1ccc(C(=O)C(CN2CCOCC2)c2ccccc2)cc1 (stereo not drawn)	-5	46*	-3	17	12	10	97*
Cc1nc(N=C(N)N)nc2ccccc12	7	34*	-7	-23	20	29*	51*
CN1/C(=C\C(=O)CSc2nnc(NCc3ccccc3)s2)C(C)(C)c2ccccc21	10	33*	-5	1	23	5	21
O=C(Nc1nncs1)c1cc2c(s1)CCC2	0	1	-93	-40	8	.	.
COc1ccc(N=Nc2n(C)c3ccccc3[n+]2C)cc1	18	26*	37	.	22	35*	22
COc1ccccc1-c1nc(-c2ccccn2)no1	18	20	-11	-98	23	.	.
CC(Sc1ncc(C(F)(F)F)cc1Cl)C(=O)NC(N)=O (stereo not drawn)	0	39*	-25	-14	3	0	-2
CC1=C(Sc2ccccn2)C(=O)NC(C)(C)C1	0	-3	12	2	4	.	.
CCOC(=O)[C@@H]1[C@H]2COc3cc(OC)ccc3[C@H]2N2C(=O)N(c3ccc(C(F)(F)F)cc3)C(=O)[C@@]12C	7	.	7	.	.	.	.
COc1ccccc1C1C(C(C)=O)=C(O)C(=O)N1c1ccc(O)cc1 (stereo not drawn)	-6	.	-51	.	.	.	.
CN(C(=O)c1nc(-c2ccccc2)n(-c2ccccc2)n1)C1CCS(=O)(=O)C1 (stereo not drawn)	-4	.	-10	.	.	.	.
COc1ccc(S(=O)(=O)N(C)CC(=O)N2CCN(Cc3ccccc3)CC2)cc1C	-4	0	-32	16	4	.	.
Cc1nn(-c2ccccc2)c(C)c1NC(=O)COc1ccc2ccccc2c1	2	90*	9	-3	4	-5	-5
CCCCN(CC)Cc1ccc(CNC(=O)Nc2ccc(F)cc2)o1	9	48*	2	12	15	8	39*
SMILES	IEC-6 cytotox	Ba/F3 V617F tox	KLF5 inhibitor	APP transl inh	BaF3 tox	BaF3 tox 2	JAK2V617F confrm
COc1ccc(N(C(=O)c2snc(C(N)=O)c2N)C(C(=O)NC2CCCC2)c2cccs2)cc1OC (stereo not drawn)	3	.	5	.	.	.	.
O=C(COC(=O)C1CCN(S(=O)(=O)c2ccccc2C(F)(F)F)CC1)NCc1ccc(F)cc1	14	2	-18	-6	5	.	.
COC(=O)c1cc(Br)ccc1NC(=O)Nc1ccccc1	-2	-1	4	12	6	.	.
COCCNc1nc(N)c([N+](=O)[O-])c(NCc2ccccc2)n1	-8	.	5	.	.	.	.
O=C(/C=C/c1ccc(O)cc1)c1ccc(NC2=C(N3CCCCC3)C(=O)c3ccccc3C2=O)cc1	-4	2	46	-22	2	.	.
O=C(CCc1nc2ccccc2c(=O)[nH]1)OCc1ccc(Cl)cc1Cl	11	-2	-2	-9	-2	.	.
Cc1nn(C)c(C(=O)Nc2ccc(Cl)c([N+](=O)[O-])c2)c1Cl	-5	-2	-17	1	1	.	.
Cc1ccc(NC(=O)/C(=C\c2ccccc2)NC(=O)/C=C/c2ccccc2)cc1	-2	72*	-11	-14	7	-4	-7
COCCn1c(-c2ccc3ccccc3c2)nc2c1c(=O)[nH]c(=O)n2CC(C)C	4	.	-22	.	.	.	.
C=CC(=O)NC(C)(C)CCN1CCOCC1	0	-1	-5	-11	3	.	.
CCOc1cc(Br)ccc1S(=O)(=O)NCc1ccccc1	8	101*	-6	1	3	-4	7
Cc1sc2ccccc2[n+]1CC(=O)c1ccccc1	2	.	-18	.	.	.	.
Oc1ccc(Cl)cc1N=Cc1sc2ccccc2c1Cl	0	40*	18	-22	16	21	86*
Clc1ccc(-n2nnnc2Sc2ncnc3sccc23)cc1	4	26*	0	92*	1	1	88*
Cc1nn(C)cc1S(=O)(=O)Nc1ncccn1	-3	.	-25	.	.	.	.
COc1ccc(F)cc1C(=O)C1CCCN(C(=O)c2cccc(N(C)C)c2)C1 (stereo not drawn)	5	102*	-16	-11	5	-3	7
Cc1cc(NC(=O)c2sccc2C)n(-c2nc3ccccc3[nH]2)n1	-10	84*	-26	8	3	-5	-4
CCOc1ccc(NC2=NC(C)(C)N=C(N)N2)cc1	-2	41*	-9	-2	26	83*	93*
CC1Cc2ccccc2N1C(=O)CN1CCC(n2nnc3cc(C(F)(F)F)ccc32)CC1 (stereo not drawn)	-2	1	-32	.	4	.	.
Cc1cccc(OCC(=O)N2CCN(C(=O)COc3ccc(Cl)cc3)CC2)c1	-1	.	-9	.	.	.	.
CCOc1cccc(CN2CCCC(N3CCc4cc(OC)c(OC)cc4C3)C2)c1O (stereo not drawn)	0	.	-26	.	.	.	.
NC(=O)C1CCN(C(=O)COCc2cc(-c3ccc4c(c3)OCO4)on2)CC1	0	.	-26	.	.	.	.
COCCCNC(=O)C1CCN(C(=O)c2oc3cc4sc(N(C)C)nc4cc3c2C)CC1	-5	.	-65	.	.	.	.
